# Methyltransferases – Primary Screen for Target Class Profiling of Small Molecule Inhibitors of Methyltransferases | purified enzyme, MTase-Glo SAH luminescence; hits give low values | calls only at 40 µM | hit rate 3.9% among 25,000 | AID 1745853, 2022; call rule not given here
#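 Each enzyme was assayed with SAM and its substrate. SAH formation detected by MTase-Glo luminescence; single-point 40 uM screen[…].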
# MTase-Glo counter – counter-screen for methyltransferase inhibitors: coupling enzymes without methyltransferase; shares compounds with Methyltransferases; MTase-Glo coupled enzymes, SAH conversion luminescence, no MTase; Potency, µM (series often up to 57.3 µM), actives largely listed as inhibitors; hit rate 6% among 180; active = well fitted inhibition curve with a large enough effect; inconclusive = small, poorly fitted or top-dose-only effect
# Calls only; . = inactive; ? = inconclusive; + = active, no number. Only a selection was taken, and hits are over-represented in it overall.
SMILES,Methyltransferases,others
CCCN(CCC)[C@@H]1CCc2ccc(O)cc2C1,.,
O=C(NCc1ccco1)N1Cc2ccccc2-n2cccc2C1c1ccccc1 (stereo not drawn),.,
COc1ccccc1NC(=O)N1Cc2ccccc2-n2cccc2C1c1cccc(C)c1 (stereo not drawn),.,
COc1cccc(NC(=O)N2Cc3ccccc3-n3cccc3C2c2ccccc2C)c1 (stereo not drawn),.,
C[C@@H]1O[C@@H](OC2CCC3(C=O)C(CCC4C3CCC3(C)C(C5=CC(=O)OC5)C(O)CC43O)C2)[C@H](O)[C@H](O)[C@H]1O[C@@H]1O[C@H](CO)[C@@H](O)[C@H](O)[C@H]1O (stereo partly drawn),.,
Cc1ccccc1-n1c(Cn2ncc3c(N)ncnc32)nc2cccc(C)c2c1=O,.,
C=CCN1CCC2(C)c3cc(O)ccc3C[C@H]1[C@H]2C,+,
COC1CC(O[C@H]2CC[C@@]3(C)C(=CCC4C3C(O)[C@@H](O)[C@]3(C)[C@@H](C(C)=O)CC[C@]43O)C2)OC(C)C1OC1CC(OC)C(OC2OC(C)C(O)C(O)C2O)C(C)O1 (stereo partly drawn),.,
CCC1CN2CCc3cc(OC)c(OC)cc3C2CC1CC1=NCCc2cc(O)c(OC)cc21 (stereo not drawn),+,
Cc1ccc(NC(=O)N2Cc3ccccc3-n3cccc3C2C(C)C)cc1F (stereo not drawn),.,
Cc1ccccc1C1c2cccn2-c2ccccc2CN1C(=O)Nc1ccc(Cl)cc1 (stereo not drawn),.,
CN(CCc1ccccn1)C[C@H]1CN2CC[C@H]1C[C@@H]2CNC(=O)c1ccco1,.,
Cc1ccc(C2c3cccn3-c3ccccc3CN2C(=O)Nc2cc(C)ccc2C)cc1 (stereo not drawn),.,
COc1cc2c(c(OC)c1OC)-c1ccc(SC)c(=O)cc1[C@@H](NC(C)=O)CC2,.,
CCc1ccc(C2c3cccn3-c3ccccc3CN2C(=O)NCc2cccc(OC)c2)cc1 (stereo not drawn),.,
CSc1ccc(C2c3cccn3-c3ccccc3CN2C(=O)Nc2cccc(SC)c2)cc1 (stereo not drawn),.,
COc1cc(NC(=O)N2Cc3ccccc3-n3cccc3C2c2cccs2)cc(OC)c1 (stereo not drawn),.,
COc1ccccc1-c1cc([C@H]2CN3CC[C@H]2C[C@@H]3CNC(=O)N2CCOCC2)n(C)n1,.,
CC(C)NC(=O)NC[C@H]1C[C@@H]2CCN1C[C@@H]2CN1CCC(Cc2ccccc2)CC1,.,
C/C=C(\C)C(=O)OC1CC2C(CC=C3CC(OC4CC(OC)C(OC5CC(OC)C(OC6OC(C)C(OC7OC(CO)C(O)C(O)C7O)C(OC)C6O)C(C)O5)C(C)O4)CCC32C)C2(O)CCC(C(C)=O)C12C (stereo not drawn),.,
COc1ccc(-c2cc3c(cn2)CN(C)CCN3)cn1,+,MTase-Glo counter=.
CCOc1ccc(NC(=O)N2Cc3ccccc3-n3cccc3C2c2cccc(C)c2)cc1 (stereo not drawn),.,
CO[C@H]1C[C@H](O[C@H]2CC[C@@]3(C)C(=CCC4C3CC[C@]3(C)[C@@H](C5=CC(=O)OC5)CC[C@]43O)C2)O[C@@H](C)[C@@H]1O[C@@H]1O[C@H](CO[C@@H]2O[C@H](CO)[C@@H](O)[C@H](O)[C@H]2O)[C@@H](O)[C@H](O)[C@H]1O (stereo partly drawn),.,
CCC1c2cccn2-c2ccccc2CN1C(=O)Nc1ccccc1C (stereo not drawn),.,
CCOC(=O)c1cccc(NC(=O)N2Cc3ccccc3-n3cccc3C2c2ccc(C)cc2)c1 (stereo not drawn),.,
SMILES,Methyltransferases,others
COc1ccc(CN(C(=O)[C@@H](N)Cc2c(C)cc(C(N)=O)cc2C)[C@@H](C)c2ncc(-c3ccccc3)[nH]2)cc1C(=O)O,.,
CC(N)Cc1c[nH]c2ccccc12 (stereo not drawn),.,
Cc1ccc(NC(=O)N2Cc3ccccc3-n3cccc3C2c2ccc(Cl)cc2)c(C)c1 (stereo not drawn),.,
CC(=O)c1cccc(NC(=O)NC[C@H]2C[C@@H]3CCN2C[C@@H]3c2cc(-c3ccc(F)cc3)nc(C)n2)c1,+,MTase-Glo counter=?
CC1=CC2(O)/C=C/C(C)(O)C(O)C(O)/C=C/C(=O)OC23C(=O)NC(CC(C)C)C3C1C (stereo not drawn),.,
CCCN1CCc2cc(O)cc3c2[C@H]1Cc1ccc(O)c(O)c1-3,+,
NC(=O)c1ccc(N2CC3CCC(C2)N3CC(F)(F)F)nn1,+,MTase-Glo counter=.
CCc1ccc(NC(=O)N2Cc3ccccc3-n3cccc3C2c2ccc(N(C)C)cc2)cc1 (stereo not drawn),.,
CCOC(=O)C1CCC(CNC(=O)N2Cc3ccccc3-n3cccc3C2C)CC1 (stereo not drawn),.,
CCOC(=O)CNC(=O)N1Cc2ccccc2-n2cccc2C1CC (stereo not drawn),.,
